Experimental data from PubChem BioAssay (NCI).
Compounds without any hit were thinned out: in the full panel of roughly 79,000, 15% have a hit. Activity calls are given as the source filed them. Rule as the data show it: active = growth inhibition above about 70%; inactive = the rest.

How the values were obtained:
[1] = NCI Yeast Anticancer Drug Screen. Data for the rad50 strain (AID 155);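 also: 0% = growth of vehicle-only cultures of the same strain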; settings: S. cerevisiae rad50 strain growth inhibition; at 50.0 µM; hits give high values
In short: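 Yeast carrying a defined DNA repair defect were exposed to test compounds, and growth was compared with vehicle-treated controls to give percent inhibition.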

[2] = NCI Yeast Anticancer Drug Screen. Data for the mec2-1 strain (AID 157); settings: S. cerevisiae mec2-1 strain, at 50.0 µM, hits give high values
In short: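 Using mec2-1 yeast: add compound, measure growth, express inhibition versus vehicle-treated cultures.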

[3] = NCI Yeast Anticancer Drug Screen. Data for the sgs1 mgt1 strain (AID 161);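 also: 0% = growth of cultures given vehicle only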; settings: S. cerevisiae sgs1 mgt1 strain, at 50.0 µM, hits give high values
In short: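 Growth of a repair-deficient yeast mutant was monitored after compound treatment and expressed as inhibition relative to vehicle-treated cultures.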

[4] = NCI Yeast Anticancer Drug Screen. Data for the cln2 rad14 strain (AID 165);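 also: 0% = growth equal to vehicle treated cultures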; settings: S. cerevisiae cln2 rad14 strain, at 50.0 µM, hits give high values
In short: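 Yeast strain cln2 rad14, bearing defects in cell cycle control and DNA repair, serves as the test system; values reflect growth inhibition compared with vehicle.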

[5] = NCI Yeast Anticancer Drug Screen. Data for the bub3 strain (AID 167); settings: S. cerevisiae bub3 mutant strain, at 50.0 µM, hits give high values
In short: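 Compounds were applied to a genetically altered yeast strain carrying a cell-cycle control defect. Growth inhibition was scored against vehicle-treated controls.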

[6] = NCI Yeast Anticancer Drug Screen. Data for the mlh1 rad18 strain (AID 175); settings: S. cerevisiae mlh1 rad18 strain growth inhibition; at 50.0 µM; hits give high values
In short: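 Steps: expose repair-defective yeast to compound; measure growth; express inhibition against vehicle-treated controls.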

Measured: growth inhibition

C=C(C)C(=O)OCCCCC
inactive: [1] 8.7% | [2] 5.15% | [3] 4.45% | [4] 6.65% | [5] -3.55% | [6] 2.95%

CCOC(=O)/C(=C\c1ccccc1)c1nc2ccccc2[nH]1
inactive: [1] -1.2% | [2] -13.2% | [3] -15.4% | [4] -15.5% | [5] -14.7% | [6] -13.6%

Cc1c(Cl)c(=O)oc2cc(OCC(O)COC(C)C)ccc12 (stereo unspecified)
inactive: [1] -23.7% | [2] -30.9% | [3] -36.3% | [4] -23.2% | [5] -13.3% | [6] -25.4%

CCCCCCCCCCn1cnc2c(=O)[nH]c(N)nc21
inactive: [1] 1.85% | [2] 2.75% | [3] 9.7% | [4] -0.25% | [5] 2.8% | [6] -4.85%

COc1ccc(-n2nc3c(ccc4ccccc43)c2N)cc1
inactive: [1] 2.8% | [2] -8.5% | [3] 16.5% | [4] -2.05% | [5] -0.4% | [6] 8.5%

COC(=O)/C(=N\NC(C)(C)C)C(C(=O)OC)C(=O)C(=O)Nc1cc(Cl)ccc1Cl (stereo unspecified)
inactive: [1] 6.7% | [2] -0.25% | [3] -1.65% | [4] 1% | [5] -24.6% | [6] 8.55%

CC(=O)Nc1cc(C)c(C)cc1NC(C)=O
inactive: [1] -23.9% | [2] -16.6% | [3] -8.35% | [4] -21.8% | [5] -5.1% | [6] -7.4%

CN(C)C/C=C(/c1ccc(Br)cc1)c1cccnc1
inactive: [1] -5.75% | [2] -16% | [3] -3.7% | [4] -20.4% | [5] -12.6% | [6] 1.65%

CC(C)(C)NCC1CCCC1
inactive: [1] 0.55% | [2] -1.5% | [3] 2.4% | [4] -22.9% | [5] -11.4% | [6] -3.8%

C/C=C/c1ccc(OC(C)C(=O)c2ccc3c(c2)OCO3)c(OC)c1 (stereo unspecified)
inactive: [1] -12.4% | [2] -28.9% | [3] 8.8% | [4] -10.5% | [5] 6.7% | [6] -7.05%

O=C1CCCc2ccc([N+](=O)[O-])cc21
inactive: [1] -3.35% | [2] -54.7% | [3] -17.2% | [4] 18.6% | [5] -11.8% | [6] 23.1%

CC1CC(=O)Oc2ccccc21 (stereo unspecified)
inactive: [1] 35.5% | [2] 5.7% | [3] 3.8% | [4] -3.35% | [5] 5.95% | [6] 1.5%

CCCCCCCCCSCCOC(=S)N(C)C
active: [3] 79.2%
inactive: [1] 13.7% | [2] 14.7% | [4] 2.7% | [5] 21.8% | [6] 34.6%

CS(=O)(=O)OC1CCCSc2ccccc21 (stereo unspecified)
inactive: [1] 8.8% | [2] 2% | [3] -14.4% | [4] -8.2% | [5] 16.7% | [6] -25.4%

CCOC1(OCC)CCC2(CC1)c1ccccc1-c1ccccc12
inactive: [1] 9.5% | [2] 15.8% | [3] 2.95% | [4] 1.15% | [5] -7.45% | [6] 14.8%

CC(=O)/C=C/c1ccc(C)cc1
inactive: [1] 27.1% | [2] 9.9% | [3] 8.75% | [4] 4.15% | [5] 20.6% | [6] 10.7%

NC=O
inactive: [1] -9.45% | [2] 11.2% | [3] 7.1% | [4] -1.4% | [5] -0.15% | [6] -11.7%

COc1ccc(Br)cc1/C=N/N=C/c1cc(Br)ccc1OC
inactive: [1] -0.2% | [2] -21.6% | [3] 1.5% | [4] 20.9% | [5] 21.5% | [6] 23.4%

COC(=O)C1CCC(=O)N1CN(C(C)=O)c1cc(OC)ccc1OC (stereo unspecified)
inactive: [1] 14.9% | [2] -0.05% | [3] 2.85% | [4] 6.45% | [5] -5.15% | [6] -50.1%

O=C(O)/C(=C(\CO)c1ccccc1)c1ccccc1
inactive: [1] 7.15% | [2] 9.25% | [3] 11% | [4] 24.4% | [5] 3.25% | [6] 26.7%

OCCc1ccc2ccccc2c1
inactive: [1] 4.05% | [2] -5.95% | [3] 3.05% | [4] -9.3% | [5] 13.8% | [6] -1.15%
